The source of these data is the supplement of paper PMC9950053.

Structures can show the parent of a compound that is named as a salt.

The assay deals with Danio rerio larvae (5 dpf). The assay can be described thus: startle (activity period 16 minus period 15, 20-s interval sound) minus DMSO control (percentage points); higher = stronger startle response than DMSO larvae. The following applies: 10 µM; exposure time: 3 h pre-incubation + 3 h imaging. The procedure:
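Wild-type 5 dpf zebrafish larvae (n=48 per drug, 96-well plates, 28.5 °C) were exposed to Tocris FDA-approved library compounds at 10 µM (0.1% DMSO) for 3 h before and 3 h during imaging. Images were taken every 6 s during visual and acoustic stimuli, and larvae were tracked with Z-LaP Tracker. Each measure is the treated-group mean minus the DMSO control mean (n=844), in percentage points. This mapping covers compounds with 5-character plate codes.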
Turning to `N#Cc1ccc2[nH]cc(CCCCN3CCN(c4ccc5oc(C(N)=O)cc5c4)CC3)c2c1` [Vilazodone hydrochloride], the startle was -7.54.
For `CCCc1nn(C)c2c(=O)[nH]c(-c3cc(S(=O)(=O)N4CCN(C)CC4)ccc3OCC)nc12` [Sildenafil citrate], the startle is -1.15.
The figure for `O=C1CCc2ccc(OCCCCN3CCN(c4cccc(Cl)c4Cl)CC3)cc2N1` [Aripiprazole] is -3.31; for `N#C[C@@H]1C[C@@H]2C[C@@H]2N1C(=O)[C@@H](N)C12CC3CC(CC(O)(C3)C1)C2` [Saxagliptin hydrochloride] it is 4.83.
The figure for `CN[C@H]1CC[C@@H](c2ccc(Cl)c(Cl)c2)c2ccccc21` [Sertraline hydrochloride] is 2.62; for `COCCc1ccc(OCC(O)CNC(C)C)cc1` (configuration not stated) [Metoprolol tartrate] it is 4.47; for `CC(C)(C(=O)O)c1ccc(C(O)CCCN2CCC(C(O)(c3ccccc3)c3ccccc3)CC2)cc1` (configuration not stated) [Fexofenadine hydrochloride] it is 3.14.
Regarding `NS(=O)(=O)c1cc2c(cc1Cl)NC(C1CC3C=CC1C3)NS2(=O)=O` (configuration not stated) [Cyclothiazide], the startle came out at 1.22.
The value for `COc1cc(N)c(Cl)cc1C(=O)NC1CCN(CCCOc2ccc(F)cc2)CC1OC` (configuration not stated) [Cisapride] was -1.14; that for `CC(=O)Nc1ccc(O)cc1` [Acetaminophen] was 0.242.
The figure for `CC(C)OC(=O)C(C)(C)Oc1ccc(C(=O)c2ccc(Cl)cc2)cc1` [Fenofibrate] is -5.75; for `CNS(=O)(=O)Cc1ccc2[nH]cc(CCN(C)C)c2c1` [Sumatriptan succinate] it is 2.1.
The figure for `COc1ccccc1Oc1c(NS(=O)(=O)c2ccc(C(C)(C)C)cc2)nc(-c2ncccn2)nc1OCCO` [Bosentan] is 7.41; for `CNC(=O)c1cc(Oc2ccc(NC(=O)Nc3ccc(Cl)c(C(F)(F)F)c3)cc2)ccn1` [Sorafenib] it is -3.34.
In the case of `C[C@H]1O[C@H](O[C@H]2[C@H](O)[C@@H](O)[C@@H](O[C@H]3[C@H](O)[C@@H](O)C(O)O[C@@H]3CO)O[C@@H]2CO)[C@H](O)[C@@H](O)[C@@H]1N[C@H]1C=C(CO)[C@@H](O)[C@H](O)[C@H]1O` (some centres not stated) [Acarbose], the startle was -7.07.
The value for `CNCc1ccc(-c2[nH]c3cc(F)cc4c3c2CCNC4=O)cc1` [Rucaparib camsylate] was -4.48.
The value for `CN(C)C(=N)NC(=N)N` [Metformin hydrochloride] was -2.04; that for `CN(C)CCc1c[nH]c2ccc(C[C@H]3COC(=O)N3)cc12` [Zolmitriptan] was 2.75.
For the compound `NC(=O)OCC(COC(N)=O)c1ccccc1` [Felbamate], the startle amounted to 1.44.
The figure for `OCCN1C[C@H](O)[C@@H](O)[C@H](O)[C@H]1CO` [Miglitol] is -0.148; for `CCCCCCCN(CC)CCCC(O)c1ccc(NS(C)(=O)=O)cc1` (configuration not stated) [Ibutilide hemifumarate] it is -4.59.
The value for `Cc1cc2c(s1)Nc1ccccc1N=C2N1CCN(C)CC1` [Olanzapine] was 2.27; that for `Clc1ccc2nsnc2c1NC1=NCCN1` [Tizanidine hydrochloride] was -2.98.
The value for `COc1cc([C@@H]2c3cc4c(cc3[C@@H](O[C@@H]3O[C@@H]5CO[C@@H](C)O[C@H]5[C@H](O)[C@H]3O)[C@H]3COC(=O)[C@H]23)OCO4)cc(OC)c1O` [Etoposide] was -0.943; that for `CCCC1O[C@@H]2C[C@H]3[C@@H]4CCC5=CC(=O)C=C[C@]5(C)[C@H]4[C@@H](O)C[C@]3(C)[C@]2(C(=O)CO)O1` (some centres not stated) [Budesonide] was -5.13.
Consider `CC(=O)Oc1cc2c(s1)CCN(C(C(=O)C1CC1)c1ccccc1F)C2` (configuration not stated) [Prasugrel], for which the startle was -11.4.
Regarding `OC(c1cc(C(F)(F)F)nc2c(C(F)(F)F)cccc12)C1CCCCN1` (configuration not stated) [Mefloquine hydrochloride], the startle was -13.1.
The figure for `COc1cc2nccc(Oc3ccc(NC(=O)C4(C(=O)Nc5ccc(F)cc5)CC4)cc3)c2cc1OC` is -3.85; for `COc1ccccc1OCC(O)CN1CCN(CC(=O)Nc2c(C)cccc2C)CC1` (configuration not stated) [Ranolazine dihydrochloride] it is 2.16.
The value for `C#CCN[C@@H]1CCc2ccccc21` [Rasagiline mesylate] was 3.19; that for `C[C@@H]1C[C@H]2[C@@H]3CCC4=CC(=O)C=C[C@]4(C)[C@@]3(F)[C@@H](O)C[C@]2(C)[C@@]1(O)C(=O)CO` [Dexamethasone] was -0.0968.
As to `OCc1cc(C(O)CNCCCCCCOCCCCc2ccccc2)ccc1O` (configuration not stated) [Salmeterol xinafoate], the startle was -4.63.
The figure for `O=c1n(CCCN2CCN(c3cccc(Cl)c3)CC2)nc2ccccn12` [Trazodone hydrochloride] is 3.18; for `CCc1nc(N)nc(N)c1-c1ccc(Cl)cc1` [Pyrimethamine] it is 1.66.
The figure for `CC(C)COCC(CN(Cc1ccccc1)c1ccccc1)N1CCCC1` (configuration not stated) [Bepridil hydrochloride] is -3.27; for `O=C(O)C[C@H](O)C[C@H](O)/C=C/c1c(C2CC2)nc2ccccc2c1-c1ccc(F)cc1` [Pitavastatin calcium] it is 2.76.
`CC[C@H]1OC(=O)[C@H](C)[C@@H](O[C@H]2C[C@@](C)(OC)[C@@H](O)[C@H](C)O2)[C@H](C)[C@@H](O[C@@H]2O[C@H](C)C[C@H](N(C)C)[C@H]2O)[C@](C)(O)C[C@@H](C)CN(C)[C@H](C)[C@@H](O)[C@]1(C)O` [Azithromycin]: the startle is 2.55.
